Measurements published in the supplement of paper PMC12669032.

What was measured:
Experiment in all cases: growth AUC relative to DMSO control (median of replicates) (fraction); higher = more growth (less inhibition), active = hit call of the paper
Settings in all cases: 20 µM; 24 h;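 active = AUC reduced over 20% with Padj below 0.05 in at least 2 of 3 replicates; inactive = otherwise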
Akkermansia muciniphila = test system: Akkermansia muciniphila
Procedure, shortened: (§1)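 Hourly OD600 readings over 24 h tracked anaerobic gut bacterial monocultures grown at 37 °C in mGAM from OD600 0.05 with 20 µM compound (1% DMSO). After the minimum OD was set to 0, area under the growth curve was normalised to the plate median of solvent-only wells, or to row and column medians on the industrial chemical plate. Values are medians of three biological replicates grown on separate days.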

Bacteroides caccae = test system: Bacteroides caccae
Procedure, shortened: as §1

Bacteroides clarus = test system: Bacteroides clarus
Procedure, shortened: as §1

Bacteroides dorei = test system: Bacteroides dorei
Procedure, shortened: as §1

Bacteroides stercoris = test system: Bacteroides stercoris
Procedure, shortened: as §1

[1] = test system: Bacteroides thetaiotaomicron
Procedure, shortened: as §1

Bacteroides uniformis = test system: Bacteroides uniformis
Procedure, shortened: as §1

[2] = test system: Bifidobacterium longum subsp. longum
Procedure, shortened: as §1

Clostridium difficile = test system: Clostridium difficile
Procedure, shortened: as §1

Collinsella aerofaciens = test system: Collinsella aerofaciens
Procedure, shortened: as §1

Coprococcus comes = test system: Coprococcus comes
Procedure, shortened: as §1

Escherichia coli ED1a = test system: Escherichia coli ED1a
Procedure, shortened: as §1

Escherichia coli IAI1 = test system: Escherichia coli IAI1
Procedure, shortened: as §1

Eubacterium rectale = test system: Eubacterium rectale
Procedure, shortened: as §1

[3] = test system: Fusobacterium nucleatum subsp. animalis
Procedure, shortened: as §1

Lactobacillus gasseri = test system: Lactobacillus gasseri
Procedure, shortened: as §1

Lactobacillus paracasei = test system: Lactobacillus paracasei
Procedure, shortened: as §1

Odoribacter splanchnicus = test system: Odoribacter splanchnicus
Procedure, shortened: as §1

[4] = test system: Parabacteroides distasonis
Procedure, shortened: as §1

Parabacteroides merdae = test system: Parabacteroides merdae
Procedure, shortened: as §1

Measured: growth AUC

COC(=O)c1csc(C)c1S(=O)(=O)NC(=O)n1nc(OC)n(C)c1=O
inactive: Akkermansia muciniphila 1.17 | Bacteroides caccae 0.981 | Bacteroides clarus 1 | Bacteroides dorei 0.967 | Bacteroides stercoris 1.02 | [1] 0.993 | Bacteroides uniformis 0.955 | [2] 1.04 | Clostridium difficile 0.931 | Collinsella aerofaciens 0.956 | Coprococcus comes 1.01 | Escherichia coli ED1a 1 | Escherichia coli IAI1 0.971 | Eubacterium rectale 1.11 | [3] 0.942 | Lactobacillus gasseri 0.805 | Lactobacillus paracasei 0.993 | Odoribacter splanchnicus 0.982 | [4] 0.801 | Parabacteroides merdae 0.99

C#CCN(C)c1c(C#N)cnn1-c1nn2c(c1Cl)CCCC2
inactive: Akkermansia muciniphila 0.903 | Bacteroides caccae 0.935 | Bacteroides clarus 0.931 | Bacteroides dorei 0.987 | Bacteroides stercoris 0.851 | [1] 0.933 | Bacteroides uniformis 0.914 | [2] 0.995 | Clostridium difficile 1 | Collinsella aerofaciens 1.02 | Coprococcus comes 0.998 | Escherichia coli ED1a 0.999 | Escherichia coli IAI1 1.02 | Eubacterium rectale 1.07 | [3] 0.972 | Lactobacillus gasseri 1.05 | Lactobacillus paracasei 1.05 | Odoribacter splanchnicus 1.05 | [4] 0.98 | Parabacteroides merdae 1.01

N#Cc1ccccc1NC(=O)c1snc(Cl)c1Cl
inactive: Akkermansia muciniphila 1.07 | Bacteroides caccae 0.956 | Bacteroides clarus 0.982 | Bacteroides dorei 1.01 | Bacteroides stercoris 1.15 | [1] 1 | Bacteroides uniformis 0.974 | [2] 0.9 | Clostridium difficile 0.944 | Collinsella aerofaciens 1.05 | Coprococcus comes 0.967 | Escherichia coli ED1a 0.993 | Escherichia coli IAI1 0.995 | Eubacterium rectale 1.04 | [3] 1.09 | Lactobacillus gasseri 1 | Lactobacillus paracasei 1.01 | Odoribacter splanchnicus 1.01 | [4] 1 | Parabacteroides merdae 1.02

c1ccc2cc3c(ccc4ccccc43)cc2c1
inactive: Akkermansia muciniphila 1.01 | Bacteroides caccae 0.994 | Bacteroides clarus 1 | Bacteroides dorei 0.993 | Bacteroides stercoris 0.994 | [1] 1.01 | Bacteroides uniformis 1.01 | [2] 0.962 | Clostridium difficile 0.992 | Collinsella aerofaciens 1 | Coprococcus comes 1 | Escherichia coli ED1a 0.999 | Escherichia coli IAI1 0.994 | Eubacterium rectale 1.08 | [3] 1.01 | Lactobacillus gasseri 0.969 | Lactobacillus paracasei 1 | Odoribacter splanchnicus 0.992 | [4] 0.961 | Parabacteroides merdae 0.995

Cc1cc(C)cc(O)c1
inactive: Akkermansia muciniphila 0.865 | Bacteroides caccae 1.04 | Bacteroides clarus 0.983 | Bacteroides dorei 1.01 | Bacteroides stercoris 1 | [1] 1.01 | Bacteroides uniformis 1 | [2] 0.906 | Clostridium difficile 1.03 | Collinsella aerofaciens 1.02 | Coprococcus comes 1.02 | Escherichia coli ED1a 0.953 | Escherichia coli IAI1 0.984 | Eubacterium rectale 0.95 | [3] 0.923 | Lactobacillus gasseri 1.01 | Lactobacillus paracasei 0.958 | Odoribacter splanchnicus 0.988 | [4] 1.01 | Parabacteroides merdae 0.988

O=C(O)Cc1c(Cl)ccc(Cl)c1Cl
inactive: Akkermansia muciniphila 0.95 | Bacteroides caccae 1 | Bacteroides clarus 0.99 | Bacteroides dorei 1.02 | Bacteroides stercoris 0.951 | [1] 1 | Bacteroides uniformis 0.993 | [2] 1.04 | Clostridium difficile 1 | Collinsella aerofaciens 1 | Coprococcus comes 0.959 | Escherichia coli ED1a 0.947 | Escherichia coli IAI1 0.999 | Eubacterium rectale 0.96 | [3] 0.928 | Lactobacillus gasseri 1.06 | Lactobacillus paracasei 1.03 | Odoribacter splanchnicus 0.946 | [4] 1.05 | Parabacteroides merdae 1.01

COCCCNc1nc(NC(C)C)nc(SC)n1
inactive: Akkermansia muciniphila 0.847 | Bacteroides caccae 0.981 | Bacteroides clarus 0.976 | Bacteroides dorei 0.989 | Bacteroides stercoris 0.977 | [1] 0.957 | Bacteroides uniformis 0.982 | [2] 0.985 | Clostridium difficile 0.963 | Collinsella aerofaciens 0.993 | Coprococcus comes 0.963 | Escherichia coli ED1a 1.01 | Escherichia coli IAI1 0.986 | Eubacterium rectale 0.914 | [3] 0.904 | Lactobacillus gasseri 1.04 | Lactobacillus paracasei 0.943 | Odoribacter splanchnicus 0.954 | [4] 1.01 | Parabacteroides merdae 0.992

COC(=O)c1ccc(C(F)(F)F)nc1S(=O)(=O)[N-]C(=O)Nc1nc(OC)cc(OC)n1.[Na+]
inactive: Akkermansia muciniphila 0.963 | Bacteroides caccae 1.01 | Bacteroides clarus 0.997 | Bacteroides dorei 1.01 | Bacteroides stercoris 0.908 | [1] 0.993 | Bacteroides uniformis 0.978 | [2] 0.938 | Clostridium difficile 1.05 | Collinsella aerofaciens 1.03 | Coprococcus comes 0.979 | Escherichia coli ED1a 0.983 | Escherichia coli IAI1 0.966 | Eubacterium rectale 0.961 | [3] 0.965 | Lactobacillus gasseri 0.986 | Lactobacillus paracasei 0.921 | Odoribacter splanchnicus 1.07 | [4] 1 | Parabacteroides merdae 0.974

C/C=C/C(=O)Oc1c(C(C)CCCCCC)cc([N+](=O)[O-])cc1[N+](=O)[O-] (mixture of isomers)
inactive: Akkermansia muciniphila 1 | Coprococcus comes 0.509 | Escherichia coli ED1a 0.976 | Escherichia coli IAI1 0.985 | [3] 0.94 | Odoribacter splanchnicus 0.679
active: Bacteroides caccae 0.285 | Bacteroides clarus 0.0314 | Bacteroides dorei 0.0151 | Bacteroides stercoris 0.0105 | [1] 0.569 | Bacteroides uniformis 0.448 | [2] 0.289 | Clostridium difficile 0.0443 | Collinsella aerofaciens 0.789 | Eubacterium rectale 0.665 | Lactobacillus gasseri 0.273 | Lactobacillus paracasei 0.41 | [4] 0.288 | Parabacteroides merdae 0.00823

CCN(CC)C(=O)SCc1ccccc1Cl
inactive: Akkermansia muciniphila 0.931 | Bacteroides caccae 1.02 | Bacteroides clarus 0.985 | Bacteroides dorei 1 | Bacteroides stercoris 1.01 | [1] 0.983 | Bacteroides uniformis 0.957 | [2] 0.965 | Clostridium difficile 0.996 | Collinsella aerofaciens 1.01 | Coprococcus comes 1.01 | Escherichia coli ED1a 1.04 | Escherichia coli IAI1 1 | Eubacterium rectale 0.939 | [3] 0.964 | Lactobacillus gasseri 1.1 | Lactobacillus paracasei 0.994 | Odoribacter splanchnicus 1.12 | [4] 0.92 | Parabacteroides merdae 0.95

Cc1c(C(=O)c2c[nH]n(C)c2=O)ccc(S(C)(=O)=O)c1C1=NOCC1
inactive: Akkermansia muciniphila 0.937 | Bacteroides caccae 1.03 | Bacteroides clarus 0.983 | Bacteroides dorei 0.989 | Bacteroides stercoris 0.895 | [1] 1 | Bacteroides uniformis 1.01 | [2] 1.13 | Clostridium difficile 1 | Collinsella aerofaciens 0.976 | Coprococcus comes 1.02 | Escherichia coli ED1a 0.984 | Escherichia coli IAI1 0.981 | Eubacterium rectale 0.99 | [3] 0.972 | Lactobacillus gasseri 0.999 | Lactobacillus paracasei 0.954 | Odoribacter splanchnicus 1.04 | [4] 1.04 | Parabacteroides merdae 1

O=C(O)COc1cc(N2C(=O)C3=C(CCCC3)C2=O)c(F)cc1Cl
inactive: Akkermansia muciniphila 0.82 | Bacteroides caccae 0.999 | Bacteroides clarus 0.98 | Bacteroides dorei 0.968 | Bacteroides stercoris 1.08 | [1] 0.975 | Bacteroides uniformis 1.05 | [2] 1.04 | Clostridium difficile 1.02 | Collinsella aerofaciens 0.967 | Coprococcus comes 1.01 | Escherichia coli ED1a 1.01 | Escherichia coli IAI1 1 | Eubacterium rectale 1.03 | [3] 1.02 | Lactobacillus gasseri 0.967 | Lactobacillus paracasei 1.05 | Odoribacter splanchnicus 1.03 | [4] 1.03 | Parabacteroides merdae 1.04

O=C1NC(=O)c2ccccc21
inactive: Akkermansia muciniphila 1.09 | Bacteroides caccae 0.873 | Bacteroides clarus 1.02 | Bacteroides dorei 1 | Bacteroides stercoris 1.31 | [1] 1 | Bacteroides uniformis 1.01 | [2] 1.04 | Clostridium difficile 1.01 | Collinsella aerofaciens 0.982 | Coprococcus comes 1.02 | Escherichia coli ED1a 1.02 | Escherichia coli IAI1 1.02 | Eubacterium rectale 0.984 | [3] 1.05 | Lactobacillus gasseri 1.06 | Lactobacillus paracasei 1.04 | Odoribacter splanchnicus 0.89 | [4] 1.02 | Parabacteroides merdae 1.02

CC(C)NS(=O)(=O)NC(=O)c1cc(-n2c(=O)cc(C(F)(F)F)[nH]c2=O)c(F)cc1Cl
inactive: Akkermansia muciniphila 1.11 | Bacteroides caccae 1.04 | Bacteroides clarus 1.01 | Bacteroides dorei 1.01 | Bacteroides stercoris 0.984 | [1] 0.991 | Bacteroides uniformis 1.02 | [2] 0.993 | Clostridium difficile 1.02 | Collinsella aerofaciens 0.994 | Coprococcus comes 0.998 | Escherichia coli ED1a 1.02 | Escherichia coli IAI1 1.03 | Eubacterium rectale 1.01 | [3] 1.03 | Lactobacillus gasseri 0.974 | Lactobacillus paracasei 0.991 | Odoribacter splanchnicus 0.977 | [4] 1.05 | Parabacteroides merdae 0.983

O=C(O)COc1ccc(Cl)cc1CO
inactive: Akkermansia muciniphila 1.15 | Bacteroides caccae 0.99 | Bacteroides clarus 0.995 | Bacteroides dorei 0.721 | Bacteroides stercoris 0.938 | [1] 0.971 | Bacteroides uniformis 0.98 | [2] 1 | Clostridium difficile 1.03 | Collinsella aerofaciens 0.96 | Coprococcus comes 0.999 | Escherichia coli ED1a 0.964 | Escherichia coli IAI1 1.01 | Eubacterium rectale 1.05 | [3] 0.931 | Lactobacillus gasseri 0.852 | Lactobacillus paracasei 0.993 | Odoribacter splanchnicus 0.96 | [4] 0.91 | Parabacteroides merdae 0.978
